Bioassay records as filed in PubChem BioAssay.
Sampled rows, rich in hits. Any-hit rate of the full collection: about 3.5%.
mHTT-CaM PPI inh: mHTT-calmodulin interaction abrogation; P42858; AlphaScreen His-mHTT/GST-CaM binding, luminescence; inhibition, % at 15 µM; actives 3.6% (n = 190,000); AID 1671202;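 further: 0% = both proteins with DMSO and 100% = one protein alone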
Pf apPOL inh: Pf-apPOL DNA polymerase inhibition. inhibition, % at 10 µM. Recombinant Pf-apPOL, molecular beacon fluorescence, 1.5 h. actives 0.25% (n = 210,000). AID 1794808
The depositor's hits bear a star; ! = a repeat was not active. No stated cut-off is given here; in the data, active means inhibition above about 50%; inactive means the rest.

Results for CC1=N/C(=C\c2ccc([N+](=O)[O-])cc2)C(=O)N1c1ccc(Cl)cc1C ?
mHTT-CaM PPI inh: 15.0; Pf apPOL inh: -3.0

How did O=C(Nc1ccc(O)c2c(=O)cc(-c3ccccc3Cl)oc12)c1ccc(Cl)cc1Cl do in these assays?
mHTT-CaM PPI inh: -3.2; Pf apPOL inh: 0.6

How did O=C(NCCCOc1cccc2cccnc12)c1ccc2c(c1)OCO2 do in these assays?
mHTT-CaM PPI inh: 6.7; Pf apPOL inh: -3.5

Results for COc1cc(C(=O)Nc2ccc3nc(N4CCN(C)CC4)sc3c2)cc(OC)c1OC ?
mHTT-CaM PPI inh: -0.1; Pf apPOL inh: -0.2

What do the screens show for `Cc1nc2c(C(=O)NC3CCCCC3C)cnn2c(C)c1Cc1ccccc1` (configuration not stated)?
mHTT-CaM PPI inh: 16.0; Pf apPOL inh: -7.8

Results for Cc1nc(-c2cccnc2)nc2c1CCC(=O)N2CCN(C)C ?
mHTT-CaM PPI inh: 1.4; Pf apPOL inh: -6.0

How did Cc1ccc(C(=O)N2Cc3ccccc3CC2C(=O)O)cc1 (configuration not stated) do in these assays?
mHTT-CaM PPI inh: 53.0*; Pf apPOL inh: -0.6

What do the screens show for `CCOc1cccc(N2C(=O)CC(N3CCC(Cc4ccccc4)CC3)C2=O)c1` (configuration not stated)?
mHTT-CaM PPI inh: -2.5; Pf apPOL inh: -1.9

Results for O=c1cccnn1CCNS(=O)(=O)c1ccccc1C(F)(F)F ?
mHTT-CaM PPI inh: -8.5; Pf apPOL inh: -4.8

Results for NC(=O)c1ccc(NC(=O)C2CC(=O)N(CCc3c[nH]c4ccc(Cl)cc34)C2)cc1 (configuration not stated) ?
mHTT-CaM PPI inh: 100.1*; Pf apPOL inh: 0.7

How did O=C(Cc1ccccc1Cl)Nc1nnc(C2CC(=O)N(c3ccccc3)C2)o1 (configuration not stated) do in these assays?
mHTT-CaM PPI inh: 50.9*; Pf apPOL inh: -0.5

How did COC(=O)c1ccccc1NC(=O)CNC(=O)c1cn(C)nc1OC do in these assays?
mHTT-CaM PPI inh: -17.8; Pf apPOL inh: -3.0

Results for CCN(C(=O)CSc1nc2ccccc2o1)C12CC3CC(CC(C3)C1)C2 ?
mHTT-CaM PPI inh: -5.0; Pf apPOL inh: 2.6

How did CC1C(=O)N(Cc2cn(CCC3OCCCO3)nn2)CCS(=O)(=O)N1Cc1ccc(-c2ccc(F)nc2)cc1 (configuration not stated) do in these assays?
mHTT-CaM PPI inh: 14.6; Pf apPOL inh: -14.3

What do the screens show for `CC(C)n1cc2cc(C(=O)N(C)C)sc2c1`?
mHTT-CaM PPI inh: 11.7; Pf apPOL inh: 1.2

How did COc1ccc(-c2noc(C3CCCN3C(=O)NCc3ccccc3)n2)cc1 (configuration not stated) do in these assays?
mHTT-CaM PPI inh: -2.7; Pf apPOL inh: -1.9

How did c1ccc(CNc2nc(-c3ccccc3)[n+](-c3ccccc3)s2)cc1 do in these assays?
mHTT-CaM PPI inh: 83.6*; Pf apPOL inh: -6.1

How did COc1cc(/C=C2/SC(=N)NC2=O)ccc1OCc1ccc(C)cc1 do in these assays?
mHTT-CaM PPI inh: 59.0*; Pf apPOL inh: 2.6

What do the screens show for `CCOC(=O)C1CCN(C(=O)C2CCN(c3ccc(N4CCCC4)nn3)CC2)CC1`?
mHTT-CaM PPI inh: 18.6; Pf apPOL inh: 5.7

What do the screens show for `Cc1cc(NC(=O)CSc2nnc(C3COc4ccccc4O3)o2)no1` (configuration not stated)?
mHTT-CaM PPI inh: 72.1*; Pf apPOL inh: 5.0

What do the screens show for `O=C(c1cccs1)N1CCN(c2cc(N3CCCCCC3)c(F)cc2[N+](=O)[O-])CC1`?
mHTT-CaM PPI inh: 59.7*; Pf apPOL inh: -10.7

What do the screens show for `COc1ccccc1NC(=O)N1CCCC1c1cc(C(C)C)no1` (configuration not stated)?
mHTT-CaM PPI inh: -1.9; Pf apPOL inh: -1.9

What do the screens show for `CCOC(=O)c1cccc(NS(=O)(=O)c2ccc3[nH]c4c(c3c2)CCCC4)c1`?
mHTT-CaM PPI inh: 94.7*; Pf apPOL inh: -2.9

Results for COc1ccc(NC(=O)c2c(-c3c(Cl)cccc3Cl)noc2C)c([N+](=O)[O-])c1 ?
mHTT-CaM PPI inh: 52.6*; Pf apPOL inh: 11.4

What do the screens show for `CSc1ccc(/C=C2\N=C(c3ccc(C)c(C)c3)OC2=O)cc1`?
mHTT-CaM PPI inh: -4.0; Pf apPOL inh: -46.4

Results for O=C(Nc1nnc2ccccn12)c1cccc(F)c1 ?
mHTT-CaM PPI inh: 56.1*; Pf apPOL inh: -11.0

Results for COCc1nnc(NC(=O)c2cc(-c3ccccc3)nc3ccccc23)s1 ?
mHTT-CaM PPI inh: -0.6; Pf apPOL inh: -0.8

Results for Cn1nc(-c2nc(C3CC3)no2)c2c1CCN(C(=O)c1ccc(F)c(Cl)c1)C2 ?
mHTT-CaM PPI inh: 2.0; Pf apPOL inh: -1.1

What do the screens show for `O=C1CCc2cc(S(=O)(=O)N3CCN(c4cccc(Cl)c4)CC3)cc3c2N1CCC3`?
mHTT-CaM PPI inh: -5.6; Pf apPOL inh: 2.9

Results for O=C(NC(=O)c1c(F)cccc1F)C(=O)Nc1ccc(Cl)cc1F ?
Pf apPOL inh: 2.4

How did Cc1ccc(Nc2cc(C)nc3ccnn23)cc1 do in these assays?
mHTT-CaM PPI inh: -4.7; Pf apPOL inh: 1.1

Results for O=C(CSc1nc2ccccc2[nH]1)c1ccc(Cl)c(Cl)c1 ?
mHTT-CaM PPI inh: 51.1*; Pf apPOL inh: -4.4

What do the screens show for `COc1ccc(OC)c(S(=O)(=O)N2CCCC(C)(C(=O)NCc3ccccc3)C2)c1` (configuration not stated)?
mHTT-CaM PPI inh: 15.2; Pf apPOL inh: -3.0

How did CN(C)CCCNC(=O)c1cc2c(n1C)CCN(Cc1ccc(F)cc1)C2 do in these assays?
mHTT-CaM PPI inh: 95.6*; Pf apPOL inh: 1.8

Results for COc1ccc2[nH]cc(CCN3CC(C(=O)Nc4cccc(C)c4C)CC3=O)c2c1 (configuration not stated) ?
mHTT-CaM PPI inh: 14.8; Pf apPOL inh: 1.5

Results for CCSc1ccccc1C(=O)Nc1nnc(-c2ccsc2)o1 ?
mHTT-CaM PPI inh: 84.2*; Pf apPOL inh: -27.7

How did C=CCOc1ccc(C=Nc2ccc(OC)cc2)c(O)c1 do in these assays?
mHTT-CaM PPI inh: 0.0; Pf apPOL inh: -1.8

What do the screens show for `CCC(C)c1ccc(OCCCCN2CCN(C)CC2)cc1` (configuration not stated)?
mHTT-CaM PPI inh: 54.2*; Pf apPOL inh: -0.9

Results for COc1ccc(-c2csc(=NCCO)n2-c2ccccc2)cc1 ?
mHTT-CaM PPI inh: 6.0; Pf apPOL inh: 1.7

What do the screens show for `O=[N+]([O-])c1ccc2c(c1)C1C=CCC1C(C1CC=CCC1)N2` (configuration not stated)?
mHTT-CaM PPI inh: 38.5

Results for COc1ccc(NC(=O)C2CC(=O)N(CCc3c[nH]c4ccc(F)cc34)C2)c(OC)c1 (configuration not stated) ?
mHTT-CaM PPI inh: 29.3; Pf apPOL inh: -0.6

What do the screens show for `COCc1[nH]nc2c1C(c1cccs1)C(C#N)=C(N)O2` (configuration not stated)?
mHTT-CaM PPI inh: -6.2

Results for COc1ccc(-c2nc(-c3ccc(F)cc3)c[n+]3ccc4cc(OC)c(OC)cc4c23)cc1OC ?
mHTT-CaM PPI inh: 77.7*

How did O=C(NCc1ccccc1)c1ccccc1N(Cc1ccccc1)S(=O)(=O)c1ccccc1 do in these assays?
mHTT-CaM PPI inh: -2.4; Pf apPOL inh: -1.3

Results for Cc1ccc(S(=O)(=O)N2CCCC(C)(C(=O)NCc3ccc(F)cc3)C2)c(C)c1 (configuration not stated) ?
mHTT-CaM PPI inh: 29.0; Pf apPOL inh: -13.4
